# EPAC2 antag: Validation qHTS for antagonist of cAMP-regulated guanine nucleotide exchange factor 4 (EPAC2); actives 1.7% (n = 16,000); Rap guanine nucleotide exchange factor 4 (Homo sapiens), Q8WZA2; AID 1645886, 2021; EPAC2 Rap1B BODIPY-GDP exchange, fluorescence; Potency, µM (top dose mostly 112 µM), hits mostly inhibitors; note: nearly all actives have a fitted effect of over 40% in size
# Target sequence (Q8WZA2 whole entry, looked up): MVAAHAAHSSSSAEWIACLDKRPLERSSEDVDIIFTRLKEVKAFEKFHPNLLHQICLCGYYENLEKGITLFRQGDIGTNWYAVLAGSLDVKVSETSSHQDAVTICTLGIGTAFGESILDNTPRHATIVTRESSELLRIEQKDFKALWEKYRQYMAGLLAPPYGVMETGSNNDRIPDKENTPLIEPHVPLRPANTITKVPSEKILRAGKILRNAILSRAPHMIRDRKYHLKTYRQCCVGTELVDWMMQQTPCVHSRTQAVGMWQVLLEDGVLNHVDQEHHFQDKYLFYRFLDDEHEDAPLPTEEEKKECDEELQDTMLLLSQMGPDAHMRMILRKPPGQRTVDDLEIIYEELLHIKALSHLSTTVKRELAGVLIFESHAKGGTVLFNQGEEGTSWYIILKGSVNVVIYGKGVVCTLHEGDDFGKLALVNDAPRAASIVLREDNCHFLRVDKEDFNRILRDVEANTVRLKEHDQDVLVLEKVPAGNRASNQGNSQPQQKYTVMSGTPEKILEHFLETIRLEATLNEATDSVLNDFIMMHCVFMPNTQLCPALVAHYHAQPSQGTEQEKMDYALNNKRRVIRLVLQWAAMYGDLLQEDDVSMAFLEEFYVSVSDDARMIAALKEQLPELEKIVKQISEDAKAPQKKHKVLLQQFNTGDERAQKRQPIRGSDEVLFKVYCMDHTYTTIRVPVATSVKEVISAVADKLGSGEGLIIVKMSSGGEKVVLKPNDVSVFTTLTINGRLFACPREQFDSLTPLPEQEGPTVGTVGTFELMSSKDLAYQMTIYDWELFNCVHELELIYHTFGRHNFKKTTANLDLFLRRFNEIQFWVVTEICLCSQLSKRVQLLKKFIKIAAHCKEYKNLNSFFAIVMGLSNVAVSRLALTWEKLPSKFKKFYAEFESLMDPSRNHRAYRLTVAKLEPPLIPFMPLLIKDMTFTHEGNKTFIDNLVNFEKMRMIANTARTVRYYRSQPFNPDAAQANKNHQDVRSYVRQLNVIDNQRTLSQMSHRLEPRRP
#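 Normalized against a 6.5 mM cAMP agonist control, compounds were tested on 100 nM EPAC2 exchanging Rap1B-bound BODIPY-GDP (250 nM) for 50 uM GDP. Fluorescence drop (ex 480, em 540 nm) was tracked at room temperature over 30 min at 5-min intervals.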
# EPAC1 ag val: Validation qHTS for agonist of cAMP-regulated guanine nucleotide exchange factor 3 (EPAC1) | Rap guanine nucleotide exchange factor 3 (Homo sapiens), O95398 | EPAC1 Rap1b BODIPY-GDP exchange, fluorescence | Potency, µM, usual class: activators | actives 1% (n = 16,000); note: nearly all actives have a fitted effect of over 70% in size
# Hits are given with their value; 0 = inactive; ? = inconclusive; ! = a repeat was not active. A selection: hits, their analogues and other compounds. The true share with any hit is near 2.9%. Calls come from the whole dose curve; as a rule, active = well fitted curve in the direction sought with a large enough effect; inconclusive = small, poorly fitted or top-dose-only effect, or another doubt; inactive = no such curve, though single readings can be large; an effect the other way counts as inactive or inconclusive.
SMILES,EPAC2 antag,EPAC1 ag val
COc1ccc2[nH]cc(CCNc3ccnc(-c4ccoc4)n3)c2c1,89.1µM,0
O=c1c(-c2ccc(Cl)cc2)nc2cncnc2n1Cc1ccccc1,0,?
CCN(CC)c1ccccc1/C=C/[n+]1ccc(CCCCI)c2ccccc21,56.2µM,0
O=C(c1cnccn1)N1CCC[C@@]2(CCN(c3ccccc3)C2)C1,0,0
COc1ccc(Oc2ncc3nc(-c4cc(F)cc(F)c4)c(=O)n(CCC#N)c3n2)cc1,0,0
COc1cccc(-c2nc3cc4c(cc3cc2CN(C(=O)c2cc(C)nn2C)C2CC2)CCC4)c1OC,?,0
O=c1c(-c2ccc(F)cc2)nc2cnc(Nc3ccccc3)nc2n1Cc1cccs1,?,100µM
O=C(Nc1ccc(Oc2ccc(Cl)cc2)c(Cl)c1)c1cc(I)cc(I)c1O,0,100µM
N[C@H](C(=O)O)[C@@H]1CC(Cl)=NO1,0,?
CC[C@]1(O)C[C@H]2CN(CCC3=c4ccccc4=N[C]3[C@@](C(=O)OC)(c3cc4c(cc3OC)N(C)[C@H]3[C@@](O)(C(N)=O)[C@H](O)[C@]5(CC)C=CCN6CC[C@]43[C@@H]65)C2)C1,0,0
CCOC(=O)C1=C(C)NC(C)=C(C(=O)OCC)C1c1c(F)c(F)c(F)c(F)c1F,35.5µM,0
COc1ccccc1-c1nc(NCc2cccnc2)c2ccccc2n1,0,0
O=C(c1cccc(F)c1)N1CCC2(CCCN(c3cccc(-c4ccccc4)c3)C2)CC1,0,100µM
CC(=O)OC1CCC2(C)C(CCC3(C)C2C(=O)C=C2C4CC(C)(C(=O)OCCN5CCCCC5)CCC4(C)CCC23C)C1(C)C (centres undefined),0,0
O=C(Nc1cc(C(=O)Nc2ccc(S(=O)(=O)O)cc2S(=O)(=O)O)cc(C(=O)Nc2ccc(S(=O)(=O)O)cc2S(=O)(=O)O)c1)Nc1cc(C(=O)Nc2ccc(S(=O)(=O)O)cc2S(=O)(=O)O)cc(C(=O)Nc2ccc(S(=O)(=O)O)cc2S(=O)(=O)O)c1,0,?
CCOC(=O)Oc1c(OC)cc(C(=O)O[C@@H]2C[C@@H]3CN4CCc5c([nH]c6cc(OC)ccc56)[C@H]4C[C@@H]3[C@H](C(=O)OC)[C@H]2OC)cc1OC,0,31.6µM!
Cc1occc1C(=O)Nc1cccc(-c2nc(CNC(=O)c3ccc(N4CCCCC4)cc3)c(C)o2)c1,?,0
Cc1cnc(C)c(-c2ccc(F)c3c2OC(CNC(=O)/C=C/c2cccs2)C3)n1 (centres undefined),0,0
C[C@@]12CCC3c4ccc(O)cc4CCC3C1CCC2O (some centres undefined),0,0
COc1ccc(-c2nc3cnc(Nc4ccccc4)nc3n(Cc3cccs3)c2=O)cc1,0,0
CC(C)(C)NC(=O)[C@@H]1C[C@@H]2CCCC[C@@H]2CN1C[C@@H](O)[C@H](Cc1ccccc1)NC(=O)[C@H](CC(N)=O)NC(=O)c1ccc2ccccc2n1,?,0
COc1cc(-c2cc(C)c3cccc(OC)c3n2)cc2c1OCCN(C(=O)CCn1ccc(C)n1)C2,0,0
C#C[C@@]1(O)CCC2C3CCC4=CC(=O)CCC4C3CC[C@@]21CC (some centres undefined),0,0
CCCCCCCCCc1ccc(OCCOCCO)cc1,?,0
C=Cc1c(C)c2cc3nc(cc4[nH]c(cc5nc(cc1[nH]2)C(C)=C5CCC(=O)OC)c(CCC(=O)O)c4C)[C@@]1(C)C3=CC=C(C(=O)OC)[C@H]1C(=O)OC,0,0
SMILES,EPAC2 antag,EPAC1 ag val
CCCCCCCCCCCCCCCC[N+](C)(C)CC,56.2µM,0
Cc1ncc(Cc2ccccc2)c(C2CCN(S(=O)(=O)C[C@]34CC[C@H](CC3=O)C4(C)C)CC2)n1,?,0
C=C1CC[C@H](O)CC1=C/C=C1\CCC[C@]2(C)[C@@H]([C@H](C)CC[C@@H](O)C(C)(C)O)CC[C@@H]12,0,0
COC(=O)/C=C/C(C)=C/C=C/C(C)=C/C=C/C=C(C)/C=C/C=C(C)/C=C/C(=O)O,0,0
O=C(O)[C@H](O)c1ccccc1,0,0
COCCn1c(=O)c(-c2cccc(C#N)c2)nc2cnc(Oc3ccccc3)nc21,0,?
CC(C)Cc1cc(C(=O)NCC2Cc3cc(F)cc(-c4ccccn4)c3O2)no1 (centres undefined),0,0
COc1cc(O)c2c(=O)cc(C)oc2c1CC=C(C)C,32µM,?
CCCCC[C@H](O)/C=C/[C@H]1[C@H](O)CC(=O)[C@@H]1C/C=C\CCCC(=O)O,0,0

# Screening data from PubChem BioAssay.
